Data from PubChem BioAssay (NCATS).
Where “and” joins values, the source holds several entries; their conditions need not be identical. Equal values may be shown once. Records with an inconclusive call do not appear. Calls of active or inactive are those of the source. Unless noted, calls come from the whole dose curve; as a rule, active = well fitted curve in the direction sought with a large enough effect; inconclusive = small, poorly fitted or top-dose-only effect, or another doubt; inactive = no such curve, though single readings can be large; an effect the other way counts as inactive or inconclusive.

Key:
[1] = target: Cellular tumor antigen p53 (Homo sapiens) (UniProt P04637); experiment: Primary qHTS for small molecule compounds that upregulate eGFP-tagged delta133p53alpha (in N-terminal) cells. (AID 2060322); conditions: NCI-H358 eGFP-delta133p53alpha fluorescence, 24 h; activation: active compounds read high;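 note: series mostly up to about 56 µM; 0% = DMSO vehicle and 100% = reference activator; nearly all actives have a fitted effect of over 75% in size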
How it was run: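 NCI-H358 cells pre-induced 24 h with 10 ng/ml doxycycline to express N-terminal eGFP-delta133p53alpha, then dosed 24 h at 37C without doxycycline; fixed, Hoechst-stained, GFP intensity by laser scanning cytometry, normalized to DMSO (0%) and 57.5 uM 5-azacytidine (100%).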

[2] = target: Cellular tumor antigen p53 (Homo sapiens) (UniProt P04637); experiment: Primary qHTS for small molecule compounds that upregulate eGFP-tagged delta133p53alpha (in C-terminal) cells. (AID 2060324);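 note: 0% = DMSO wells and 100% = 57.5 µM 5-azacytidine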
How it was run: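 In this qHTS, GFP-tagged delta133p53alpha levels are measured in fixed NCI-H358 cells after 24 h compound exposure at 37 °C. The cells are pre-induced with 100 ng/ml doxycycline, and signal is normalized to DMSO-treated wells as 0%.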

[3] = target: Aldehyde dehydrogenase, mitochondrial (Homo sapiens) (UniProt P05091); experiment: qHTS for Inhibitors of the Aldehyde Dehydrogenase Family (ALDH2) Validation screens (AID 2061302; active = well fitted inhibition curve with a large enough effect; title and protocol of this record describe different tests;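 note: plate controls were DMSO vehicle for no effect and maximal DPI positive control response for full effect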)
[4] = target: Retinaldehyde dehydrogenase 3 (Homo sapiens) (UniProt P47895); experiment: qHTS for Inhibitors of the Aldehyde Dehydrogenase Family (ALDH1A3) Validation screen (AID 2061312); note: % is set by controls: 0 for no effect and ±100 for the full control effect; nearly all actives have a fitted effect of over 45% in size

Sequence of Cellular tumor antigen p53 (Homo sapiens) (P04637 whole entry, looked up): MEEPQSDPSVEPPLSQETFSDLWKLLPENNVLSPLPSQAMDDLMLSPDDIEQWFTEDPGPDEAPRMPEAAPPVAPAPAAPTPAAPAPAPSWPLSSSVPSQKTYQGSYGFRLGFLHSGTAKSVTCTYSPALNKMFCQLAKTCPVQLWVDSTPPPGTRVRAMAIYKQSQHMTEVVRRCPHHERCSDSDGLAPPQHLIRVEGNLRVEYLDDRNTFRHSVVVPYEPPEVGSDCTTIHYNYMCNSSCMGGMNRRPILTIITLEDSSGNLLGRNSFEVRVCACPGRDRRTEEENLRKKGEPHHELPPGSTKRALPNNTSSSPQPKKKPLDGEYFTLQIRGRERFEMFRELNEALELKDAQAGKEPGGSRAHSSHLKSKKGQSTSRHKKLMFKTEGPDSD

CO[C@@]1(NC(=O)CSCC#N)C(=O)N2C(C(=O)O)=C(CSc3nnnn3C)CS[C@@H]21
inactive: activation [1] 11.9% and 5.62% | Potency [2] | Potency [3] | Potency [4]

NC1=NCC2c3ccccc3Cc3ccccc3N12 (configuration not stated)
inactive: activation [1] -14.2% and -12.4% | Potency [2] | Potency [3] | Potency [4]

CC(C)NCC(O)COc1ccc(COCCOC(C)C)cc1 (configuration not stated)
inactive: activation [1] -8.37% and -9.29% and -8.52% | Potency [2] | Potency [3] | Potency [4]

O=C(c1ccc(Cl)cc1)N1CCN(c2ccc([N+](=O)[O-])c3ncccc23)CC1
inactive: activation [1] -9.46% | Potency [2] | Potency [3] | Potency [4]

CCc1cccc2c3c([nH]c12)C(CC)(CC(=O)O)OCC3 (configuration not stated)
inactive: activation [1] -0.565% and -1.6% | Potency [2] | Potency [3] | Potency [4]

N[C@H](C(=O)O)[C@H]1C[C@@H]1C(=O)O
inactive: activation [1] 6.82% | Potency [2] | Potency [3] | Potency [4]

Nc1ncnc2c1nc(Sc1ccc(Cl)cc1)n2[C@H]1OC2COP(=O)(O)O[C@@H]2C1O (some centres not stated)
inactive: activation [1] 27.8% | Potency [2] | Potency [3] | Potency [4]

C[N+](C)(C)CCCCCC[N+](C)(C)C
inactive: activation [1] -20.9% and 7.49% and -11.5% | Potency [2] | Potency [3] | Potency [4]

N[C@@H](Cc1cnc[nH]1)C(=O)O
inactive: activation [1] 30.1% | Potency [2] | Potency [3] | Potency [4]

Cc1ccccc1C(OCCN(C)C)c1ccccc1 (configuration not stated)
inactive: activation [1] 0.562% and -27.9% | Potency [2] | Potency [3] | Potency [4]

CC(C)(C=O)Cc1cc(C(C)(C)C)c(O)c(C(C)(C)C)c1
inactive: activation [1] -15.2% | Potency [2] | Potency [3] | Potency [4]

NCCCCC(=O)O
inactive: activation [1] -27.1% | Potency [2] | Potency [3] | Potency [4]

CCc1cccc(N(C)C(N)=Nc2cccc3ccccc23)c1
inactive: activation [1] 19.2% | Potency [2] | Potency [3] | Potency [4]

COCc1nc2c([nH]1)c(=O)n(C)c(=O)n2CC(C)C
inactive: activation [1] 12.4% | Potency [2] | Potency [3] | Potency [4]

COc1cc(C(O)CO)ccc1OS(=O)(=O)O (configuration not stated)
inactive: activation [1] 5.13% | Potency [2] | Potency [3] | Potency [4]

CC1=C(C(=O)O)N2C(=O)[C@@H](NC(=O)C(N)c3ccccc3)[C@H]2SC1 (some centres not stated)
inactive: activation [1] 15.6% and -22.6% | Potency [2] | Potency [3] | Potency [4]

CCCn1c(=O)c2c(ncn2C)n(CCC)c1=O
inactive: activation [1] -49.6% | Potency [2] | Potency [3] | Potency [4]

C[N+]1(C)C2CC(OC(=O)[C@H](CO)c3ccccc3)CC1C1OC12 (some centres not stated)
inactive: activation [1] 4.68% and -6.58% | Potency [2] | Potency [3] | Potency [4]

Fc1ccc(CN(C2=NCCN2)c2c(Cl)cccc2Cl)cc1
inactive: activation [1] -28.1% | Potency [2] | Potency [3] | Potency [4]

CCCn1c(=O)[nH]c(=O)c2[nH]cnc21
inactive: activation [1] 24.9% | Potency [2] | Potency [3] | Potency [4]

O=C(O)c1cc2cc(F)ccc2[nH]1
inactive: activation [1] -70.8% | Potency [2] | Potency [3] | Potency [4]

CSC(=N)N
inactive: activation [1] 3.81% | Potency [2] | Potency [3] | Potency [4]

Cn1c(=O)c2[nH]c(-c3ccccc3)nc2n(C)c1=O
inactive: activation [1] -37% | Potency [2] | Potency [3] | Potency [4]

O=C(O)[C@H]1NCCC[C@H]1C(=O)O
inactive: activation [1] -3.88% | Potency [2] | Potency [3] | Potency [4]

CC(=O)O[C@H]1CC2(C)[C@@H](C[C@@H](O)[C@H]3[C@@]4(C)CC[C@@H](O)[C@@H](C)[C@@H]4CC[C@@]32C)C1=C(CCC=C(C)C)C(=O)O (some centres not stated)
inactive: activation [1] -11.4% | Potency [2] | Potency [3] | Potency [4]

Nc1cc(=O)[nH]c(N)n1
inactive: activation [1] -34.3% and -22.6% | Potency [2] | Potency [3] | Potency [4]

C=C1C[C@@]23CC[C@H]4[C@@](C)(CCC[C@@]4(C)C(=O)OC4OC(CO)C(O)C(O)C4O)[C@@H]2CC[C@]1(OC1OC(CO)C(O)C(O)C1OC1OC(CO)C(O)C(O)C1O)C3 (some centres not stated)
inactive: activation [1] -5.25% | Potency [2] | Potency [3] | Potency [4]

O=[N+]([O-])c1cccc2cn[nH]c12
inactive: activation [1] -32.7% | Potency [2] | Potency [3] | Potency [4]

CN(C)CCC(c1ccc(Cl)cc1)c1ccccn1 (configuration not stated)
inactive: activation [1] -24.5% | Potency [2] | Potency [3] | Potency [4]

O=c1onc2n1-c1cc(Br)ccc1OC2
inactive: activation [1] -18.5% | Potency [2] | Potency [3] | Potency [4]

CC1CC2C3CCC4=CC(=O)C=C[C@]4(C)[C@@]3(F)[C@@H](O)C[C@]2(C)[C@@]1(O)C(=O)CO (some centres not stated)
inactive: activation [1] -4.86% and -24.4% | Potency [2] | Potency [3] | Potency [4]

O=C(O)c1cccnc1C(=O)O
inactive: activation [1] -17.2% | Potency [2] | Potency [3] | Potency [4]

CCn1nc(C(=O)O)c(=O)c2cc3c(cc21)OCO3
inactive: activation [1] -7.53% and -29.2% | Potency [2] | Potency [3] | Potency [4]

CC(C)C(=O)c1c(C(C)C)nn2ccccc12
inactive: activation [1] -13.4% and -31.4% | Potency [2] | Potency [3] | Potency [4]

CCOC(=O)N1CCC(=C2c3ccc(Cl)cc3CCc3cccnc32)CC1
inactive: activation [1] 20.9% and 5.49% | Potency [2] | Potency [3] | Potency [4]

NCCCS(=O)(=O)O
inactive: activation [1] 14.5% | Potency [2] | Potency [3] | Potency [4]

O=c1n(CCCN2CCN(c3cccc(Cl)c3)CC2)nc2ccccn12
inactive: activation [1] -7.53% and 33.4% and -0.284% | Potency [2] | Potency [3] | Potency [4]

CCCC1O[C@@H]2C[C@H]3[C@@H]4CCC5=CC(=O)C=C[C@]5(C)[C@H]4[C@@H](O)C[C@]3(C)[C@]2(C(=O)CO)O1 (some centres not stated)
inactive: activation [1] -22.8% | Potency [2] | Potency [3] | Potency [4]

COc1ccc(CCn2nnnc2C2(c3ccc(C)cc3)CC2)cc1
inactive: activation [1] -20.3% | Potency [2] | Potency [3] | Potency [4]

CCN1CCCC1CNC(=O)c1cc(S(N)(=O)=O)ccc1OC (configuration not stated)
inactive: activation [1] 8% and -7.28% | Potency [2] | Potency [3] | Potency [4]

Cc1nc(N=Nc2ccc(C(=O)O)cc2)c(COP(=O)(O)O)c(C=O)c1O
inactive: activation [1] -2.63% | Potency [2] | Potency [3] | Potency [4]

C[C@]12C=CC(=O)C=C1CC[C@H]1[C@@H]3C[C@@H](O)[C@](O)(C(=O)CO)[C@@]3(C)C[C@H](O)[C@@]12F
inactive: activation [1] 10.9% and -4.1% | Potency [2] | Potency [3] | Potency [4]

CCN(c1nc(N)c(C(=O)N=C(N)N)nc1Cl)C(C)C
inactive: activation [1] -41.7% | Potency [2] | Potency [3] | Potency [4]

CN(C)CC[C@@H](c1ccc(Cl)cc1)c1ccccn1
inactive: activation [1] -9.6% and -8.57% | Potency [2] | Potency [3] | Potency [4]

O=C(O)CNC(=O)C(CS)Cc1ccccc1 (configuration not stated)
inactive: activation [1] -14.4% | Potency [2] | Potency [3] | Potency [4]

CCC(=O)N1CCN(C(=O)c2ccccc2)CC1
inactive: activation [1] -16% | Potency [2] | Potency [3] | Potency [4]

CN(C)C(=O)Oc1ccc[n+](C)c1
inactive: activation [1] -10.7% and 11.9% | Potency [2] | Potency [3] | Potency [4]

Clc1ccc(N2CCN(Cc3cc4ccccn4n3)CC2)cc1
inactive: activation [1] -21.6% | Potency [2] | Potency [3] | Potency [4]

NC(N)=NC(N)=Nc1ccccc1
inactive: activation [1] -1.81% | Potency [2] | Potency [3] | Potency [4]

N#Cc1cc2nc(O)c(O)nc2cc1[N+](=O)[O-]
inactive: activation [1] -30.1% | Potency [2] | Potency [3] | Potency [4]

C(=C\c1ccccc1)/CN1CCN(C(c2ccccc2)c2ccccc2)CC1
inactive: activation [1] -1.67% and -21% | Potency [2] | Potency [3] | Potency [4]

CC(CCc1ccc(O)cc1)NCCc1ccc(O)c(O)c1 (configuration not stated)
inactive: activation [1] 23.7% and -15.1% and -3.75% | Potency [2] | Potency [3] | Potency [4]

CN[C@H](CC(=O)O)C(=O)O
inactive: activation [1] -12.8% | Potency [2] | Potency [3] | Potency [4]

Nc1ncnc2c1ncn2C1CCCO1 (configuration not stated)
inactive: activation [1] 9.27% | Potency [2] | Potency [3] | Potency [4]

O=c1[nH]c2cc(C(F)(F)F)ccc2n1-c1cc(C(F)(F)F)ccc1O
inactive: activation [1] -56.6% | Potency [2] | Potency [3] | Potency [4]

CN(C)CCOC(C)(c1ccccc1)c1ccccn1 (configuration not stated)
inactive: activation [1] -7.21% | Potency [2] | Potency [3] | Potency [4]

Nc1nc2c(nc(Br)n2C2OC3COP(=O)(O)O[C@@H]3C2O)c(=O)[nH]1 (some centres not stated)
inactive: activation [1] 29.4% | Potency [2] | Potency [3] | Potency [4]

NCCS(=O)O
inactive: activation [1] -4.42% | Potency [2] | Potency [3] | Potency [4]

COc1ccc2c(c1)c(CC(=O)O)c(C)n2C(=O)c1ccccc1
inactive: activation [1] -16.8% | Potency [2] | Potency [3] | Potency [4]

OC1(c2ccc(Cl)cc2)CCN(Cc2c[nH]c3ccccc23)CC1
inactive: activation [1] -4.41% | Potency [2] | Potency [3] | Potency [4]

CN1CCCC1CCOC(C)(c1ccccc1)c1ccc(Cl)cc1 (configuration not stated)
inactive: activation [1] -26.8% | Potency [2] | Potency [3] | Potency [4]

N=C(N)SCCN
inactive: activation [1] -11.7% | Potency [2] | Potency [3] | Potency [4]

OC[C@H]1O[C@H](n2cnc3c(N[C@H]4CCC[C@@H]4O)ncnc32)[C@H](O)[C@@H]1O
inactive: activation [1] -36% | Potency [2] | Potency [3] | Potency [4]
